RTF Ca sens act = increases calcium sensitivity of human cardiac regulated thin filaments. IANBD-labeled TnC RTF fluorescence at EC20 calcium; 0% EC20 calcium, 100% full calcium. activation, % at 7.2 µM. hit rate 0.24% among 340,000;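 active = activation above the mean over all tested compounds plus 3 SD, cut at about 30% in these data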;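 also: rise in fluorescence read as greater calcium sensitivity of cardiac thin filaments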
E coli Lon inh = inhibitors of E. coli Lon protease. P0A9M0. purified E. coli Lon protease, fluorescence polarization. inhibition, % at 7.94 µM. hit rate 0.42% among 360,000; in the data active = inhibition above about 13%, passing the limit was not always enough;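 also: 0% = enzyme with probe and DMSO and 100% = no enzyme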
LANA DNA inh = inhibitors of KSHV LANA C-terminal domain DNA binding; MBP-C-LANA/FAM-LBS DNA binding, fluorescence polarization; inhibition, % at 9 µM; hit rate 0.078% among 340,000; AID 504423;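 active = highest replicate inhibition at or above 60% at 9 µM, even if other replicates fall short; inactive = all replicates below 60% inhibition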;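 also: 0% = neutral control wells and 100% = 4 µM acridine orange control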
Cardiac RTF inh = cardiac RTF calcium desensitization. P19429+P45379. hit rate 0.12% among 340,000. inhibition, % at 7.15 µM. AID 493244. IANBD-labeled cardiac RTF, Ca2+ fluorescence;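 active = inhibition above the mean inhibition of all tested compounds plus 3 SD, cut at about 17% in these data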;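 also: assay run at fixed EC70 calcium of 1.6 mM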
Keap1 Nrf2 FP = disrupts human Keap1 binding to Nrf2 peptide; Q14145; Keap1 Kelch-Nrf2 peptide fluorescence polarization, 1536-well; inhibition, % at 9.4 µM; hit rate 0.15% among 340,000; AID 504523; in the data active = inhibition above about 12%;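 also: human Keap1 Kelch domain with fluorescein labeled Nrf2 9mer peptide probe; 0% = neutral control wells and 100% = peptide positive control; higher means more block of Keap1 binding to Nrf2 peptide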
Target sequence (Q14145 whole entry, looked up, the tested form may be a part): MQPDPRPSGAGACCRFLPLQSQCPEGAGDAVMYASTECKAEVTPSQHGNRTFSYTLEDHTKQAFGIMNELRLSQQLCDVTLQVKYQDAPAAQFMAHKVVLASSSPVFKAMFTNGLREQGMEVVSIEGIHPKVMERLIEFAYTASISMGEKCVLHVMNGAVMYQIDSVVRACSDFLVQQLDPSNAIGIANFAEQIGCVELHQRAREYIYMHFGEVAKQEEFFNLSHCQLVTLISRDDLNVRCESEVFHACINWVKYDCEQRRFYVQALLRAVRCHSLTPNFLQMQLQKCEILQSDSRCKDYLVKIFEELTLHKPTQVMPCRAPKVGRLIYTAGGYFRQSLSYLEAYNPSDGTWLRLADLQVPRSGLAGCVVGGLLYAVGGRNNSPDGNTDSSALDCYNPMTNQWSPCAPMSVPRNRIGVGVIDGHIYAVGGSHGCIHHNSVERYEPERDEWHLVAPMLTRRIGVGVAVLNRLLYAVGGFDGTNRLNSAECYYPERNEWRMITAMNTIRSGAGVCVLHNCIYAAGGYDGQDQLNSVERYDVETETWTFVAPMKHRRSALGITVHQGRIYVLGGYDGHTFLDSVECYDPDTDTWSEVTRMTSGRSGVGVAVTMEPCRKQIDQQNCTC
eLon confirm = confirmation of E. coli Lon protease inhibitors | shares compounds with E coli Lon inh | purified E. coli Lon, fluorescence polarization | inhibition, % at 7.94 µM | hit rate 31% among 1,400; in the data active = inhibition above about 16%;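 also: 0% = enzyme with probe and DMSO and 100% = no enzyme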
The depositor's hits bear a star; i = inactive; nt = no result given; + = active, no number. Shown are actives, neighbours in structure and some others; about 0.82% of the full set was active somewhere.

SMILES	RTF Ca sens act	E coli Lon inh	LANA DNA inh	Cardiac RTF inh	Keap1 Nrf2 FP	eLon confirm
Cc1csc2ncnc(NNC(=O)c3ccc(Cl)cc3)c12	2	0	0	-2	-3	nt
CC(=O)c1ccc(OC2(C)CCN(CCOc3ccc(C)cc3)C2)cc1 (stereo unspecified)	nt	0	nt	nt	nt	nt
COc1cc(OC)c(-c2c3cc(O)c(=O)cc-3oc3cc(O)c(O)cc23)cc1OC	894*	20*	-32	-488	-199	-54
Cc1cc(=O)oc2c(CN3CCC(C)CC3)c(O)c(Cl)cc12	-2	25*	11	-9	9	39*
CCCCN(C)c1c(C)nc2ccc(C(=O)N(C)Cc3ccco3)cn12	nt	-7	nt	nt	nt	nt
COc1ccc(NS(=O)(=O)c2ccc(OC)c(N(C)S(=O)(=O)c3ccc(Cl)cc3)c2)cc1	0	3	2	-2	2	nt
COc1ccc2c(Cl)c(C(=O)N/N=C/c3ccc4c(c3)OCO4)sc2c1	4	1	-1	0	-2	nt
Cc1ccc(N2C(=O)c3cccc4c(N)ccc(c34)C2=O)c2cccnc12	754*	161*	3	i	-7	-34
Cc1nnc(SCC(=O)c2cc(C)n(C3CC3)c2C)s1	5	-3	-1	-10	-1	nt
COc1ccc(S(=O)(=O)N2CCCCC2)cc1NC(=O)C1CC1(Cl)Cl (stereo unspecified)	nt	-7	nt	nt	nt	nt
CCN(CC)S(=O)(=O)c1cc(NC(=O)[C@@H](NC(N)=O)C(C)C)ccc1C	11	17*	1	-6	-4	-3
Cc1[nH][nH]c(=O)c1N=Nc1ccc(S(N)(=O)=O)cc1	nt	-5	nt	nt	nt	nt
Cc1cccnc1C(NC(=O)C1CCN(Cc2ccc(Oc3ccccc3)cc2)CC1)c1ccc(F)cc1 (stereo unspecified)	nt	-19	nt	nt	nt	nt
COc1ccc(S(=O)(=O)c2c(O)c3ccc(C(=O)Nc4ccccc4Cl)cc3[nH]c2=O)cc1	-4	25*	1	-2	4	9
CN1CCN(C2CN(Cc3cn(Cc4ccc(F)cc4)nn3)S(=O)(=O)C2)CC1 (stereo unspecified)	nt	-7	nt	nt	nt	nt
NC(=O)C1CCN(c2nc(-c3cccc(N)c3)cs2)CC1	-4	0	1	5	-1	nt
Cc1cc2cc(CNS(=O)(=O)c3ccc4ccccc4c3)ccc2n1C	0	16*	2	-13	1	12
NC(=S)Nc1cccc2cc3ccccc3cc12	8	42*	1	-10	-2	113*
COC(=O)[C@]1(Sc2ccc(OC)cc2)CC(=O)N[C@@H]1c1ccccc1	nt	-6	nt	nt	nt	nt
CCOc1ccc(CC(=O)OCc2cc(=O)n3cc(Br)ccc3n2)cc1	0	42*	0	-1	0	8
O=Nc1c(O)ccc2cc(S(=O)(=O)O)ccc12	-1	2	5	-4	5	nt
c1cc2c3c(cccc3c1)C(N1CCOCC1)=N2	nt	32*	5	nt	-1	28*
O=C(CSCc1nc2c(nnn2Cc2ccc(F)cc2)c(=O)[nH]1)Nc1cccc(C(F)(F)F)c1	8	16*	0	-12	-6	-7
Cc1ccc(-c2ccccc2NC(=O)CS(=O)CC(=O)Nc2ccc(C)c(Cl)c2)o1 (stereo unspecified)	4	114*	2	1	3	16*
CCN(CC)c1ccc(C2NC(=O)c3ccccc3N2)cc1 (stereo unspecified)	-5	-13	0	1	-1	nt
SMILES	RTF Ca sens act	E coli Lon inh	LANA DNA inh	Cardiac RTF inh	Keap1 Nrf2 FP	eLon confirm
COC(=O)c1ccc2c(c1)SC1=C(CCCC1=O)N2	6	35*	2	-17	-3	100*
CCC(=O)[C@@H](C)[C@@H](OC(C)=O)[C@H](C)C[C@@H](C)[C@H]1OC(=O)C[C@@]2(O)CC=C(C)C(O2)C(C)=CCCC[C@H](O[C@H]2C[C@@H](OC(N)=O)[C@H](OC(C)=O)[C@@H](C)O2)C=C[C@H](C)C[C@H]1C	nt	-3	nt	nt	nt	nt
N#Cc1c(N2CCN(c3ccc([N+](=O)[O-])cc3)CC2)[n+](=O)c2ccc(Cl)cc2n1[O-]	14	134*	-1	-27	-4	43*
COc1cccc(S(=O)(=O)N(C)C[C@@H]2OCc3cnnn3CCCC(=O)N([C@@H](C)CO)C[C@H]2C)c1	nt	6	nt	nt	nt	nt
O=C1C=C(NNC(=O)c2cccnc2)CC(c2ccco2)C1 (stereo unspecified)	-1	46*	20	-12	11	-28
CC(C)(C)c1ccc(SC2=C[C@@]3(O)CC[C@@H](O)[C@@](Sc4ccc(C(C)(C)C)cc4)(C2=O)[C@H]3O)cc1	nt	2	nt	nt	nt	nt
CSC1=NSC2=NC(=O)/C(=C\c3cccs3)C(=N)N12	6	-23	1	3	0	nt
